A selection: hits, their analogues and other compounds. The true share with any hit is near 0.84%.
PPARg SRC3 recr: promotes SRC-3 coactivator recruitment by human PPARgamma; P37231; biochemical PPARgamma/SRC-3 coactivator recruitment assay; activation, % at 8 µM; actives 0.26% (n = 200,000); AID 731; in the data active means activation above about 23%;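 further: 0% = DMSO and 100% = reference agonist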
PPARg SRC-2 ag: promotes SRC-2 coactivator recruitment by human PPARgamma; PPARgamma LBD-SRC-2 recruitment, biochemical; activation, % at 8 µM; actives 0.34% (n = 200,000); AID 1032; in the data active means activation above about 22%;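 further: 0% = vehicle and 100% = reference agonist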
SRC1 TRFRET art: counter-screen for PPARgamma SRC-1 recruitment agonists: TR-FRET artefact; AID 1051; actives 0.34% (n = 99,000); TR-FRET ratio at 8 µM; TR-FRET detection artefact counter-screen, emission ratio; stronger effect = higher value; in the data active means TR-FRET ratio above about 2300
SRC3 TRFRET art: flags TR-FRET format artefacts in PPARgamma SRC-3 recruitment agonist screen; AID 1048; TR-FRET artefact counter-screen, PPARgamma/SRC-3 format; stronger effect = higher value; TR-FRET ratio at 8 µM; actives 0.39% (n = 99,000)
TR-FRET SRC-2 ct: flags TR-FRET format artefacts in PPARgamma SRC-2 recruitment agonist screen | TR-FRET artefact counter-screen; stronger effect = higher value | TR-FRET ratio at 8 µM | actives 0.4% (n = 200,000)
PPARg SRC1 recr: agonists of human PPARgamma SRC-1 coactivator recruitment | actives 0.41% (n = 200,000) | activation, % at 8 µM | AID 631 | P37231 | PPARgamma-SRC-1 coactivator recruitment biochemical assay; in the data active means activation above about 19%;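 further: 0% = DMSO and 100% = reference agonist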
PPARg SRC2 ag: confirmation of agonists of SRC-2 recruitment by human PPARgamma | shares compounds with PPARg SRC3 recr | biochemical SRC-2 recruitment by PPARgamma | activation, % at 8 µM | actives 52% (n = 790) | AID 1297; in the data active means activation above about 22%;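 further: 0% = vehicle alone and 100% = reference agonist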
PPARg SRC1 conf: human PPARgamma SRC-1 recruitment agonism, confirmation | activation, % at 8 µM | shares compounds with PPARg SRC3 recr | actives 43% (n = 790) | AID 1300 | PPARgamma–SRC-1 coactivator recruitment biochemical assay; in the data active means activation above about 20%;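 further: 0% = vehicle wells and 100% = reference agonist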
PPARg SRC3 ag: confirmation of agonists of SRC-3 recruitment by human PPARgamma; biochemical PPARgamma-SRC-3 coactivator recruitment, agonist mode; shares compounds with PPARg SRC3 recr; activation, % at 8 µM; actives 29% (n = 790); in the data active means activation above about 24%;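 further: 0% = vehicle wells and 100% = reference agonist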
An asterisk follows results filed as active; . = not tested or not shown. Unless noted, no stated cut-off is given here; in the data, active means TR-FRET ratio above about 2000; inactive means the rest.

SMILES | PPARg SRC3 recr | PPARg SRC-2 ag | SRC1 TRFRET art | SRC3 TRFRET art | TR-FRET SRC-2 ct | PPARg SRC1 recr | PPARg SRC2 ag | PPARg SRC1 conf | PPARg SRC3 ag
CC(=O)c1sc(N2CCOCC2)nc1-c1ccccc1 | 27* | 17 | 2416* | 2416* | 2097* | 33* | 37* | 28* | 24
CCOCCCNC(=O)NC12CC3CC(CC(C3)C1)C2 | -2 | -13 | . | . | 1476 | -4 | . | . | .
CCS(=O)(=O)Nc1ccc(-c2nnc(SCC(=O)c3ccc(NC(C)=O)c(OC)c3)o2)cc1 | 57* | 5 | . | . | 1680 | 31* | 8 | -1 | 7
Cc1cc(C)nc(-n2nc(C)cc2NC(=O)CN2CCCC(C)C2)n1 (stereo not drawn) | 13 | 15 | . | . | 1531 | 20* | 4 | 4 | 2
COC(=O)c1ccc2c(c1)NC(=O)CS2 | -2 | 7 | 1887 | 1558 | 1672 | 2 | . | . | .
COc1ccc(C(=O)Nc2cccc3c2C(=O)NC3=O)cc1S(=O)(=O)N1CCOCC1 | 14 | -3 | . | . | 1625 | 21* | -3 | -4 | -2
CC(C)C1Cc2c(C#N)c(N)sc(=S)c2CO1 (stereo not drawn) | 47* | 39* | . | . | 2315* | 33* | 12 | 8 | 5
CN1C(=O)/C(=C/C=C2\SCCN2C)N(C)C1=S | 20 | 5 | 1709 | 1670 | 1893 | 23* | 13 | 12 | 12
O=C(Nc1ccc2oc(-c3ccncc3)nc2c1)c1ccc(F)cc1 | 9 | 7 | 1768 | 1522 | 1538 | 9 | . | . | .
COc1ccc(Nc2nc3cc(C)ccc3cc2C#N)c(OC)c1 | -2 | 1 | 1726 | 1544 | 1603 | -4 | . | . | .
NC(=O)c1sc2nc(-c3ccco3)ccc2c1N | 30* | 18 | . | . | 1756 | 18 | 14 | 16 | 10
O=C(CSc1ncnc2c1oc1ccccc12)NC1CCCCC1 | 33* | 24* | . | . | 2101* | 64* | 49* | 37* | 32*
Cn1c(=O)cc(SCC(=O)Nc2ccc3c(c2)OCO3)c2ccccc21 | 43* | 60* | . | . | 2627* | 32* | 42* | 28* | 27*
Cn1c(N/N=C/c2c[nH]c3ccccc23)nc2ccccc21 | 4 | 24* | . | . | 1730 | 18 | 12 | 6 | 8
Oc1c(Br)cc(Br)cc1C=NCc1ccccc1 | 7 | 12 | 2047 | 1719 | 1715 | 14 | . | . | .
Cc1ccc(S(=O)(=O)N2CCCCC2)cc1NC(=O)CSc1nccn1C | 3 | -4 | 2368* | 1625 | 1736 | 4 | . | . | .
CCOC(=O)N1CCN(Cc2cn[nH]c2-c2cccc3ccccc23)CC1 | -4 | 0 | 1914 | 1524 | 1495 | 1 | . | . | .
COc1ccc(-c2nc3ncccn3c2Nc2ccccc2)cc1 | 7 | -8 | 1916 | 1505 | 1490 | 14 | . | . | .
CN1/C(=C\C(=O)c2ccco2)C(C)(C)c2ccccc21 | 26* | 19 | . | . | 1942 | 5 | 19 | 11 | 13
CS(=O)(=O)c1ccc(C(=O)Nc2ccc(N3CCCCC3)cc2)c(Cl)c1 | 1 | 0 | 1810 | 1280 | 1563 | 12 | . | . | .
COc1ccc(C2C(C(=O)c3cccs3)=C(O)C(=O)N2c2nnc(C)s2)cc1OC (stereo not drawn) | 9 | 8 | . | . | 1679 | 13 | . | . | .
NC(=O)Cn1nnc(-c2ccc(C(F)(F)F)cc2)n1 | -3 | 0 | . | . | 1326 | -6 | . | . | .
N#Cc1c(Cl)nc(SCc2ccccc2)nc1-c1ccccc1 | 70* | 67* | . | . | 2883* | 59* | 80* | 65* | 54*
CCCCNC(=S)Nc1ccc(-c2nc3ccc(C)cc3s2)cc1 | 2 | 15 | 1999 | 1753 | 1744 | 3 | . | . | .
Cc1ccc(C(=O)N(c2ccccn2)C(C)c2ccco2)cc1 (stereo not drawn) | 0 | -1 | . | . | 1509 | 0 | . | . | .
SMILES | PPARg SRC3 recr | PPARg SRC-2 ag | SRC1 TRFRET art | SRC3 TRFRET art | TR-FRET SRC-2 ct | PPARg SRC1 recr | PPARg SRC2 ag | PPARg SRC1 conf | PPARg SRC3 ag
O=C(Nc1cccnc1)c1sc(Nc2ccccc2F)nc1-c1ccccc1 | 31* | 48* | 3447* | 3407* | 3029* | 50* | 68* | 50* | 46*
CC1Cc2ccccc2N1C(=O)COC(=O)C1(c2ccccc2F)CCCC1 (stereo not drawn) | -3 | 7 | 1709 | 1587 | 1602 | 4 | . | . | .
Cc1cc(C)n2c(SCc3ccc(C#N)cc3)nnc2n1 | 7 | 3 | . | . | 1633 | 10 | . | . | .
O=C(Nc1ccc2oc(-c3ccc(F)cc3)nc2c1)c1ccccc1F | 21 | 28* | . | . | 2348* | 25* | 14 | 12 | 6
COc1ccc2c(Cl)c(C(N)=O)sc2c1 | 19 | 37* | 2690* | 2550* | 2210* | 33* | 36* | 25* | 25*
C=CCOc1cccc(C2C(C(=O)c3ccc(C)o3)=C(O)C(=O)N2c2nccs2)c1 (stereo not drawn) | 23 | 32* | . | . | 2025* | 24* | 2 | -1 | 3
O=C1N/C(=C\c2ccccc2)C(O)=C1C=NCc1ccccc1 | 8 | 13 | 2238 | 1776 | 1693 | 0 | . | . | .
C=CCn1c(NS(=O)(=O)c2ccccc2)c(S(=O)(=O)c2ccc(C)cc2)c2nc3ccccc3nc21 | 48* | 24* | 1803 | 1561 | 1450 | 39* | 4 | 7 | 10
CCn1c(=O)cc(SCC(=O)N2CCN(C(=O)c3ccco3)CC2)c2ccccc21 | 63* | 55* | . | . | 2772* | 54* | 34* | 21* | 24
CCCCn1c(N)c(N(CC)C(=O)CCc2ccccc2)c(=O)[nH]c1=O | -7 | -6 | 1583 | 1387 | 1345 | -1 | . | . | .
C=CCOC(=O)c1ccc(-n2cncn2)nc1 | 1 | 4 | . | . | 1649 | 1 | . | . | .
CCc1nc(SCC(=O)NCC2CCCO2)c2oc3ccccc3c2n1 (stereo not drawn) | 15 | 13 | . | . | 1623 | 6 | . | . | .
Cc1onc(-c2ccccc2Cl)c1C(=O)Nc1nn[nH]n1 | -5 | 5 | 1628 | 1461 | 1475 | 0 | . | . | .
CCOC(=O)c1ccc(NC(=O)CCc2nc(-c3ccc(Cl)cc3)no2)cc1 | -12 | 1 | . | . | 1790 | 2 | . | . | .
S=c1nc(-c2ccccc2Br)[nH][nH]1 | 13 | 4 | . | . | 1310 | 2 | . | . | .
CCC(Sc1nccn1C)C(=O)Nc1cccc2ccccc12 (stereo not drawn) | 2 | 4 | 1595 | 1647 | 1597 | 7 | . | . | .
COc1ccc(N)c2c1C(=O)c1ccccc1C2=O | 27* | 34* | 2519* | 2262* | 1893 | 23* | 25* | 23* | 20
O=C(CSc1nnc(-c2ccc(Cl)s2)o1)N1CCc2ccccc21 | -3 | -1 | . | . | 1399 | -7 | . | . | .

Source: PubChem (The Scripps Research Institute Molecular Screening Center)
